Test results taken from PubChem BioAssay AID1159580 (chemical genetic matrix, 2015).
Values joined by “and” are separate entries in the source; they are usually repeats but may differ in a detail not shown here. Identical values can stand only once. The whole screen tested about 5,500 compounds, of which about 2,000 (36%) were called active. Another 18% or so got no clear call; they are omitted. Rule as the data show it: active = normalized growth mostly below about 0.91 (no sharp cut-off); inconclusive = no clear call, values can overlap the other calls; inactive = mostly above about 0.92. The list shows a part of the results.

Experiment: chemical genetic growth profiling, strain panel (AID 1159580);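 also: tested at 20 µM; growth read once vehicle control cultures reached saturation at 30 °C; 1 = growth at the plate median or of vehicle wells; lower values mean less growth of the strain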
Details: growth OD

Measured: normalized growth

Cn1c(=O)c2[nH]cnc2n(C)c1=O
inactive: S. cerevisiae deletion strains, locus YJR066W, strain TOR1, active compounds read low 0.959 | S. cerevisiae deletion strains, locus YKL009W, strain mrt4, active compounds read low 0.98 | S. cerevisiae deletion strains, locus YKL068W, active compounds read low 0.992 | S. cerevisiae deletion strains, locus YKL085W, strain MDH1 (second series), active compounds read low 0.982 | S. cerevisiae deletion strains, locus YKL085W, strain MDH1, active compounds read low 0.982 | S. cerevisiae deletion strains, locus YKL160W, strain elf1, active compounds read low 1.04 | S. cerevisiae deletion strains, locus YKL190W, strain CNB1, active compounds read low 0.996 | S. cerevisiae deletion strains, locus YKR001C, strain vps1, active compounds read low 0.971 | S. cerevisiae deletion strains, locus YKR026C, strain gcn3, active compounds read low 1.01 | S. cerevisiae deletion strains, locus YKR091W, strain srl3, active compounds read low 1.02 | S. cerevisiae deletion strains, locus YLL001W, strain dnm1, active compounds read low 1.01 | S. cerevisiae deletion strains, locus YLL026W, active compounds read low 1.02 | S. cerevisiae deletion strains, locus YLL041C, strain sdh2, active compounds read low 1.01 | S. cerevisiae deletion strains, locus YLR027C, strain aat2, active compounds read low 1.02 | S. cerevisiae deletion strains, locus YLR039C, strain RIC1, active compounds read low 0.982 | S. cerevisiae deletion strains, locus YLR058C, strain SHM2, active compounds read low 0.988 | S. cerevisiae deletion strains, locus YLR102C, strain apc9, active compounds read low 0.977 | S. cerevisiae deletion strains, locus YLR113W, strain HOG1, active compounds read low 0.99 | S. cerevisiae deletion strains, locus YLR221C, strain rsa3, active compounds read low 1.02 | S. cerevisiae deletion strains, locus YLR258W, strain gsy2, active compounds read low 1.02 | S. cerevisiae deletion strains, locus YLR262C, strain YPT6 (second series), active compounds read low 1 | S. cerevisiae deletion strains, locus YLR262C, strain YPT6, active compounds read low 0.993 | S. cerevisiae deletion strains, locus YLR268W, strain sec22, active compounds read low 0.941 | S. cerevisiae deletion strains, locus YLR320W, strain mms22, active compounds read low 1.01 | S. cerevisiae deletion strains, locus YLR330W, strain CHS5, active compounds read low 0.992 | S. cerevisiae deletion strains, locus YLR342W, strain FKS1 (second series), active compounds read low 0.99 | S. cerevisiae deletion strains, locus YLR342W, strain FKS1, active compounds read low 1.02 | S. cerevisiae deletion strains, locus YLR357W, strain rsc2, active compounds read low 1.01 | S. cerevisiae deletion strains, locus YLR370C, strain arc18, active compounds read low 1.03 | S. cerevisiae deletion strains, locus YLR371W, strain rom2, active compounds read low 0.968 | S. cerevisiae deletion strains, locus YLR384C, strain iki3, active compounds read low 1.01 | S. cerevisiae deletion strains, locus YLR418C, strain cdc73, active compounds read low 0.971 | S. cerevisiae deletion strains, locus YML016C, strain PPZ1, active compounds read low 0.989 | S. cerevisiae deletion strains, locus YML032C, strain rad52, active compounds read low 0.971 | S. cerevisiae deletion strains, locus YML120C, strain ndi1, active compounds read low 1.02 | S. cerevisiae deletion strains, locus YML124C, strain tub3, active compounds read low 0.969 | S. cerevisiae deletion strains, locus YMR058W, strain fet3, active compounds read low 1.02 | S. cerevisiae deletion strains, locus YMR078C, strain ctf18, active compounds read low 0.975 | S. cerevisiae deletion strains, locus YMR125W, strain sto1, active compounds read low 1.01 | S. cerevisiae deletion strains, locus YMR129W, active compounds read low 1.01 | S. cerevisiae deletion strains, locus YMR205C, strain PFK2, active compounds read low 1.04 | S. cerevisiae deletion strains, locus YMR223W, strain ubp8, active compounds read low 0.984 | S. cerevisiae deletion strains, locus YMR231W, strain pep5, active compounds read low 1.02 | S. cerevisiae deletion strains, locus YMR263W, strain SAP30, active compounds read low 0.996 | S. cerevisiae deletion strains, locus YMR307W, strain GAS1, active compounds read low 0.992 | S. cerevisiae deletion strains, locus YNL067W, strain RPL9B, active compounds read low 0.993 | S. cerevisiae deletion strains, locus YNL071W, strain lat1, active compounds read low 1.03 | S. cerevisiae deletion strains, locus YNL128W, strain TEP1, active compounds read low 0.985 | S. cerevisiae deletion strains, locus YNL153C, strain GIM3, active compounds read low 0.988 | S. cerevisiae deletion strains, locus YNL175C, strain NOP13, active compounds read low 0.995 | S. cerevisiae deletion strains, locus YNL183C, strain NPR1, active compounds read low 0.955 | S. cerevisiae deletion strains, locus YNL197C, strain WHI3, active compounds read low 1 | S. cerevisiae deletion strains, locus YNL209W, strain ssb2, active compounds read low 1.02 | S. cerevisiae deletion strains, locus YNL224C, strain SQS1, active compounds read low 0.99 | S. cerevisiae deletion strains, locus YNL233W, strain BNI4, active compounds read low 0.993 | S. cerevisiae deletion strains, locus YNL248C, strain rpa49, active compounds read low 1.05 | S. cerevisiae deletion strains, locus YNL250W, strain rad50, active compounds read low 0.979 | S. cerevisiae deletion strains, locus YNL271C, strain bni1, active compounds read low 0.967 | S. cerevisiae deletion strains, locus YNL298W, strain CLA4, active compounds read low 0.965 | S. cerevisiae deletion strains, locus YNL307C, strain MCK1, active compounds read low 0.971 | S. cerevisiae deletion strains, locus YNL322C, strain KRE1 (second series), active compounds read low 1.01 | S. cerevisiae deletion strains, locus YNR049C, strain mso1, active compounds read low 1.02 | S. cerevisiae deletion strains, locus YNR052C, strain pop2, active compounds read low 0.971 | S. cerevisiae deletion strains, locus YOL006C, strain TOP1, active compounds read low 1.01 | S. cerevisiae deletion strains, locus YOL012C, strain htz1 0.812 | S. cerevisiae deletion strains, locus YOL147C, strain pex11, active compounds read low 0.973 | S. cerevisiae deletion strains, locus YOR001W, strain rrp6, active compounds read low 0.994 | S. cerevisiae deletion strains, locus YOR061W, strain CKA2, active compounds read low 0.988 | S. cerevisiae deletion strains, locus YOR069W, strain VPS5, active compounds read low 0.982 | S. cerevisiae deletion strains, locus YOR070C, strain gyp1, active compounds read low 1.04 | S. cerevisiae deletion strains, locus YOR080W, strain dia2, active compounds read low 1 | S. cerevisiae deletion strains, locus YOR083W, strain WHI5 (second series), active compounds read low 1.01 | S. cerevisiae deletion strains, locus YOR083W, strain WHI5, active compounds read low 1.03 | S. cerevisiae deletion strains, locus YOR106W, strain vam3, active compounds read low 1.05 | S. cerevisiae deletion strains, locus YOR136W, strain idh2, active compounds read low 0.986 | S. cerevisiae deletion strains, locus YOR144C, strain elg1, active compounds read low 0.981 | S. cerevisiae deletion strains, locus YOR184W, strain ser1, active compounds read low 0.97 | S. cerevisiae deletion strains, locus YOR231W, strain MKK1, active compounds read low 0.979 | S. cerevisiae deletion strains, locus YOR265W, strain rbl2, active compounds read low 1.01 | S. cerevisiae deletion strains, locus YOR270C, strain vph1, active compounds read low 1.05 | S. cerevisiae deletion strains, locus YOR290C, strain snf2, active compounds read low 1.05 | S. cerevisiae deletion strains, locus YOR316C, strain cot1, active compounds read low 0.969 | S. cerevisiae deletion strains, locus YPL051W, strain arl3, active compounds read low 1.04 | S. cerevisiae deletion strains, locus YPL078C, strain atp4, active compounds read low 1.04 | S. cerevisiae deletion strains, locus YPL106C, strain sse1, active compounds read low 1.05 | S. cerevisiae deletion strains, locus YPL240C, strain hsp82, active compounds read low 1.02 | S. cerevisiae deletion strains, locus YPL241C, strain CIN2, active compounds read low 0.992 and 1 | S. cerevisiae deletion strains, locus YPL256C, strain CLN2, active compounds read low 0.97 | S. cerevisiae deletion strains, locus YPR119W, strain clb2, active compounds read low 0.986 | S. cerevisiae deletion strains, locus YPR141C, strain kar3, active compounds read low 0.961 | S. cerevisiae deletion strains, locus YPR163C, strain tif3, active compounds read low 0.965 | S. cerevisiae deletion strains, locus YPR167C, strain met16, active compounds read low 0.977 | S. cerevisiae deletion strains, strain wtn01, active compounds read low 0.953 | S. cerevisiae strains, strain wild type, active compounds read low 1
